Laboratory results taken from PubChem BioAssay (NCATS).
Inconclusive results are not listed. Entries that show only a call come without a potency. Unmarked numbers belong to inactive results. Calls of active or inactive are those of the source. The call rests on the fitted dose curve; in most records, active means well fitted curve in the direction sought with a large enough effect; inconclusive means small, poorly fitted or top-dose-only effect, or another doubt; inactive means no such curve, though single readings can be large; an effect the other way counts as inactive or inconclusive.

Assays:
[1] = P-glycoprotein substrates identified in KB-8-5-11 adenocarcinoma cell line, qHTS therapeutic library screen (AID 1346987); conditions: KB-8-5-11 (P-gp overexpressing) viability, CellTiter-Glo, 72 h; series mostly up to 44.5 µM; further: nearly all actives have a fitted effect of over 65% in size
How it was run: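 KB-8-5-11: colchicine-selected sub-line of KB-3-1 over-expressing P-gp; assay medium lacked colchicine. 72 h drug exposure at 37 degree C, CellTiter-Glo.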

[2] = system: Zika virus NS2B-NS3 protease (linked construct); experiment: Primary screen NINDS Rhodamine qHTS for Zika virus inhibitors (AID 1347160); conditions: purified NS2B-NS3 protease, Rhodamine110 substrate fluorescence; series mostly up to 33.1 µM; further: nearly all actives have a fitted effect of over 55% in size
How it was run: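 Percent inhibition, normalized to uninhibited and enzyme-free controls, is fitted to a 4-parameter Hill equation. Fluorescence change comes from a 15-min cleavage of 1.5 microM bis-peptide Rhodamine110 substrate by 25 nM linked NS2B-NS3 at room temperature.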

[3] = Confirmatory screen GU Rhodamine qHTS for Zika virus inhibitors qHTS (AID 1347157); conditions: purified enzyme assay, Rhodamine110 substrate fluorescence, 15 min; series mostly up to 114 µM; further: nearly all actives have a fitted effect of over 70% in size
How it was run: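 Percent inhibition came from the 15-min rise in Rhodamine110 fluorescence (1.5 microM substrate, ~15% conversion), normalized to no-inhibitor and no-enzyme wells and Hill-fitted. Unlinked protease, 25 nM, pH 8.0 Tris buffer; compounds up to 114 microM, 15-min preincubation.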

[4] = system: Zika virus NS2B-NS3 protease (unlinked complex); experiment: Primary screen GU Rhodamine qHTS for Zika virus inhibitors: Unlinked NS2B-NS3 protease assay (AID 1347159); conditions: Recombinant ZIKV NS2B-NS3 protease, Rhodamine110 substrate fluorescence; series mostly up to 107 µM; further: nearly all actives have a fitted effect of over 60% in size
How it was run: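 Compounds, tested up to 114 microM, were incubated for 15 minutes with 25 nM unlinked NS2B-NS3 protease at pH 8.0. Cleavage of 1.5 microM Rhodamine110 substrate was then followed by fluorescence for 15 minutes.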

[5] = Confirmatory screen NINDS Rhodamine qHTS for Zika virus inhibitors (AID 1347161); conditions: purified enzyme assay, Rhodamine110 substrate fluorescence, 15 min; series mostly up to 114 µM;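 further: purified Zika NS2B-NS3 protease with linked NS2B cofactor domain and Rhodamine110 peptide substrate; nearly all actives have a fitted effect of over 60% in size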
How it was run: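 Each compound, titrated, sat 15 min with 25 nM linked protease before 1.5 microM Rhodamine110 substrate went in. Fluorescence gain over the next 15 min, in pH 8.0 Tris with Tween 20, gave Hill-fitted curves.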

Compound: CC(=O)O[C@@H]1C(O)C[C@@]2(C)C(CC[C@@H](C)C23Cc2c(O)cc4c(c2O3)CNC4=O)C1(C)C (stereo partly specified)
- Potency [1]: inactive
- Potency [2]: inactive

Compound: CC1=C2CC(O)(C(C)(C)O)C(O[C@@H]3O[C@H](CO)[C@@H](O)[C@H](O)[C@H]3O)CC(C)C2CC1=O (stereo partly specified)
- Potency [1]: inactive
- Potency [2]: inactive

Compound: CC1=CC(=O)C(=C(C)C)CC2C(C)(O)CCC12O (stereo unspecified)
- Potency [1]: inactive
- Potency [2]: inactive

Compound: C=C(C(=O)O)[C@H]1C[C@]2(C)C(=O)CC[C@]23O[C@H]1C[C@@H]3C
- Potency [1]: inactive
- Potency [2]: inactive

Compound: COC(=O)c1ccccc1O[C@@H]1O[C@H](CO[C@@H]2OC[C@@H](O)[C@H](O)[C@H]2O)[C@@H](O)[C@H](O)[C@H]1O
- Potency [1]: inactive
- Potency [2]: inactive

Compound: C=C1C[C@@]2(O)O[C@@]3(C[C@H]2C(C)C)[C@@H](C)CC[C@@H]13
- Potency [1]: inactive
- Potency [2]: inactive

Compound: Cn1c2ccc(NC(=O)c3ccccc3)cc2c(=O)n2nc(C(=O)O)cc12
- Potency [1]: inactive
- Potency [2]: inactive

Compound: C[C@@H]1O[C@@H](OC2C(O[C@H]3[C@H](O[C@H]4CC[C@@]5(C)C(CC[C@]6(C)C5CC=C5C7CC(C)(C)CC(O)[C@]7(C)CC[C@]56C)C4(C)C)O[C@H](C(=O)O)[C@@H](O)[C@@H]3O)OC(CO)C(O)C2O)[C@H](O)[C@H](O)[C@H]1O (stereo partly specified)
- activity change, negative = cytotoxicity [1]: 3.3% [at 9.29 µM]
- Potency [2]: inactive

Compound: CC(=O)O[C@@H]1C=C2[C@H](CC[C@@]3(C)[C@@]2(O)CC[C@H]2Cc4c([nH]c5ccccc45)[C@@]23C)O[C@@H]1C(C)(C)O
- Potency [1]: inactive
- Potency [2]: inactive

Compound: Cn1cc(-c2c[nH]c3ncnc(N4CCOCC4)c23)cn1
- Potency [3]: inactive
- Potency [4]: inactive
- Potency [5]: inactive
